# Bioassay records deposited in PubChem by Broad Institute.
# C diff HTS: inhibitors of Clostridium difficile growth | Clostridium difficile clinical isolate growth, OD600, 24 h; hits give low values | growth activity, negative = inhibition, % at 16 µg/mL (by protocol) | hit rate 0.25% among 86,000;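 active = mean growth activity at or below -80% and every replicate also at or below -80%; inconclusive = mean at or below -80% but some replicate above -80%; inactive = mean growth activity above -80%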;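 also: 0% = DMSO wells and -100% = levofloxacin 16 µg/mL wells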
# Pf Dd2 growth: inhibitors of Plasmodium falciparum Dd2 growth | P. falciparum Dd2 growth, SYBR Green, 72 h; hits give low values | activity change, % at 10 µM | hit rate 2.3% among 94,000; in the data active = activity change below about -80%; inconclusive = no clear call, values can overlap the other calls
# The depositor's hits bear a star; ? = inconclusive; . = no result given; ! = not confirmed by another sample. Hits are enriched below; roughly 2.4% of the tested compounds scored in any of these assays.
SMILES,C diff HTS,Pf Dd2 growth
COc1cccc(S(=O)(=O)N[C@@H]2C=C[C@@H](CC(=O)NCc3ccncc3)O[C@H]2CO)c1,-3,17
O=C(C1CCCC1)N1CC(=O)N2[C@H](CO)[C@@H](c3ccc(C#CCc4ccccc4)cc3)[C@H]2C1,20,-43
C[C@@H]1CCCCO[C@H](CN(C)Cc2ccc(C(F)(F)F)cc2)[C@@H](C)CN([C@@H](C)CO)C(=O)c2cc(NC(=O)Cc3ccccc3)ccc2O1,.,-89*
CCS(=O)(=O)Nc1ccc2c(c1)C(=O)N(C)C[C@@H](OC)[C@@H](C)CN(CCC(F)(F)F)[C@@H](C)CO2,.,7
COc1ccc2c3c(n(C)c2c1)[C@@H](CO)N(Cc1cccnc1)CC31CN(Cc2cccnc2)C1,.,52
COCC#Cc1ccc2c(c1)O[C@@H](CN(C)S(=O)(=O)c1cccc(F)c1)[C@H](C)CN([C@@H](C)CO)S2(=O)=O,1,-73
C[C@H]1CCCCO[C@H](CN(C)S(=O)(=O)c2ccccc2)[C@@H](C)CN([C@@H](C)CO)C(=O)c2cc(NS(C)(=O)=O)ccc2O1,2,-39
C[C@H]1CN([C@@H](C)CO)C(=O)c2c(c3ccccc3n2C)-c2ccccc2CO[C@H]1CN(C)Cc1ccccc1,57,3
CNC[C@H]1Oc2cc(C#Cc3ccc(OC)cc3)ccc2S(=O)(=O)N([C@H](C)CO)C[C@@H]1C,2,-86*
COC(=O)C[C@@H]1CC[C@H]2[C@@H](COc3ccc(NC(=O)c4cc(F)cc(F)c4)cc3C(=O)N2C)O1,5,-3
C[C@@H]1CN([C@@H](C)CO)C(=O)c2cc(NC(=O)Nc3cccc4ccccc34)ccc2O[C@@H](C)CCCCO[C@H]1CN(C)CC1CCCCC1,-14,-72
O=C(C[C@H]1CC[C@@H]2[C@H](COC[C@@H](O)CN2CC2CCOCC2)O1)NCC1CC1,-2,.
C[C@@H]1CN([C@H](C)CO)C(=O)c2cc(NC(=O)Nc3ccc4c(c3)OCO4)ccc2O[C@H]1CN(C)Cc1ccccc1,0,20
C[C@@H]1CN([C@@H](C)CO)C(=O)c2cccc(NC(=O)C3CCCCC3)c2O[C@@H]1CN(C)S(=O)(=O)c1ccc(F)cc1,-11,-61
Cc1ccc(S(=O)(=O)Nc2ccc3c(c2)CC(=O)N([C@@H](C)CO)C[C@@H](C)[C@@H](CN(C)Cc2ccc(C(=O)Nc4ccccc4N)cc2)O3)cc1,3,-88*
CCCN(C)C[C@@H]1Oc2cc(C#Cc3ccc(OC)cc3)ccc2S(=O)(=O)N([C@@H](C)CO)C[C@@H]1C,6,-85*
COc1ccc(NC(=O)N(C)C[C@H]2Oc3c(NC(=O)c4nc5ccccc5s4)cccc3C(=O)N([C@@H](C)CO)C[C@@H]2C)cc1,1,-27
C[C@@H]1CCCCO[C@H](CN(C)Cc2ccc(C(F)(F)F)cc2)[C@H](C)CN([C@@H](C)CO)C(=O)c2cc(NC(=O)c3ccccc3)ccc2O1,10,-85*
CCCN1[C@H](C(=O)N(C)C)[C@@H](CO)[C@@H]2Cn3c(ccc(-c4ccccc4OC)c3=O)[C@@H]21,2,.
O=C(C[C@@H]1CC[C@@H]2[C@H](COC[C@H](O)CN2C(=O)Nc2ccc(C(F)(F)F)cc2)O1)NCC1CCCCC1,-101*!,4
C[C@@H]1CN([C@H](C)CO)C(=O)c2cc(NC(=O)Cc3cn(C)c4ccccc34)ccc2O[C@H]1CN(C)S(=O)(=O)c1cccs1,.,-21
CCS(=O)(=O)N1CC2(C1)CN(S(=O)(=O)c1ccc(C)cc1)[C@@H](CO)c1[nH]c3cc(OC)ccc3c12,-8,-77
COCC(=O)N1[C@H](C#N)[C@@H](c2ccccc2-c2ccccc2)[C@@H]1CO,-6,3
C[C@H]1CCCCO[C@@H](CN(C)Cc2ccc(C(F)(F)F)cc2)[C@@H](C)CN([C@@H](C)CO)C(=O)c2cc(NC(=O)Nc3ccc(C(F)(F)F)cc3)ccc2O1,19,-83*
C[C@H]1CCCCO[C@H](CN(C)S(=O)(=O)c2cn(C)cn2)[C@@H](C)CN([C@@H](C)CO)C(=O)c2cc(NC(=O)CCCN(C)C)ccc2O1,-81*,39
SMILES,C diff HTS,Pf Dd2 growth
CN(C)CCCNC(=O)C[C@@H]1CC[C@H](NS(=O)(=O)c2ccc(F)cc2)[C@H](CO)O1,3,-15
C[C@@H]1CN([C@H](C)CO)C(=O)c2cccc(NC(=O)c3nc4ccccc4s3)c2O[C@H]1CN(C)C(=O)NC1CCCCC1,.,-89*
C[C@@H]1CN([C@@H](C)CO)C(=O)c2c(c3ccccc3n2C)-c2ccccc2CO[C@H]1CN(C)S(=O)(=O)c1ccc(F)cc1,.,-54
CO[C@@H]1CN(C)C(=O)c2ccc(NC(=O)c3nc4ccccc4s3)cc2OC[C@@H](C)N(Cc2ccncc2)C[C@@H]1C,.,-72
C[C@H]1CN([C@@H](C)CO)S(=O)(=O)c2ccc(C#Cc3ccccc3F)cc2O[C@H]1CN(C)C(=O)Cc1cccnc1,11,-83*
Cc1ccc(S(=O)(=O)Nc2ccc3c(c2)C(=O)N([C@H](C)CO)C[C@H](C)[C@@H](CN(C)S(=O)(=O)c2c(C)noc2C)OCCCC[C@H](C)O3)cc1,-1,-32
COc1ccc2c3c(n(C)c2c1)[C@@H](CO)N(Cc1ccc(Cl)cc1)CC31CCN(CC2CC2)CC1,11,-91*
C[C@@H]1CN([C@H](C)CO)C(=O)c2cc(NC(=O)Nc3ccc(C(F)(F)F)cc3)ccc2O[C@@H](C)CCCCO[C@@H]1CN(C)Cc1ccc(Cl)c(Cl)c1,17,-87*
CCCNC(=O)N1[C@H](C#N)[C@H](c2ccc(C#Cc3cccc(F)c3)cc2)[C@H]1CO,-3,-85*
C[C@H](CO)N1C[C@H](C)[C@H](CN(C)CC2CC2)OCCCC[C@H](C)Oc2ccc(NS(=O)(=O)c3ccc(Cl)cc3)cc2C1=O,2,-79
Cc1ccccc1-c1ccc(C2[C@@H]3CN(S(=O)(=O)Cc4ccccc4)C[C@H]2N3)cc1 (stereo partly drawn),52,-52
Cc1noc(C)c1S(=O)(=O)N(C)C[C@@H]1OCCCC[C@H](C)Oc2ccc(NC(=O)c3ccccc3)cc2C(=O)N([C@@H](C)CO)C[C@H]1C,-1,-88*
COc1ccccc1C#Cc1ccc([C@@H]2[C@@H](C#N)N(C(=O)C3CCCCC3)[C@H]2CO)cc1,1,-91*
CCCNC(=O)C[C@H]1CC[C@H]2[C@@H](COc3ccc(NS(=O)(=O)c4ccccc4C)cc3C(=O)N2C)O1,13,10
COc1ccccc1S(=O)(=O)N[C@H]1CC[C@H](CC(=O)NCc2cc(F)cc(F)c2)O[C@H]1CO,-1,-1
Cc1cccc(-c2ccc([C@@H]3[C@H]4CN(S(=O)(=O)c5cccc(C)c5)CCCCN4[C@H]3CO)cc2)c1,-6,-20
COc1ccc(S(=O)(=O)N(C)C[C@H]2OCCCC[C@H](C)Oc3ccc(NC(=O)Nc4ccccc4)cc3C(=O)N([C@H](C)CO)C[C@@H]2C)cc1,-7,-38
C[C@H](CO)N1C[C@H](C)[C@@H](CN(C)S(C)(=O)=O)OCCCC[C@H](C)Oc2ccc(NC(=O)Nc3ccc(F)cc3)cc2C1=O,5,50
